NRP1-CendR mod – alters CendR peptide binding to human NRP-1; inhibition, % at 25 µM; FAM-RPARPAR peptide binding to NRP-1, fluorescence polarization; 360,000 compounds, 0.85% hits; AID 602438;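 active = inhibition or corrected inhibition above about 18%, plus a signal ratio from 0.5 to 1.5, limit read from the data, passing the limit was not always enough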
Yeast superoxide – caloric restriction mimetics inhibiting age-related superoxide in yeast; S. cerevisiae aged cells, superoxide DHE fluorescence; active compounds read low; superoxide response (% of plate mean), % at 10 µM; 330,000 compounds, 0.18% hits; AID 2690;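 active = superoxide response under a set limit, about three screen SD below normal, cut at about 65% in these data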;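 note: yeast aged for seven days with compound at 30 °C before DHE staining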
A3G deaminase – blocks human APOBEC3G single-stranded DNA deamination | 330,000 compounds, 0.28% hits | inhibition, % at 20 µM | recombinant A3G, ssDNA deamination FAM/TAMRA fluorescence | Q9HC16;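 active = inhibition of at least 40% at 20 µM, with no more than 30% in the related APOBEC3A deaminase screen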
Target sequence (Q9HC16 whole entry, looked up): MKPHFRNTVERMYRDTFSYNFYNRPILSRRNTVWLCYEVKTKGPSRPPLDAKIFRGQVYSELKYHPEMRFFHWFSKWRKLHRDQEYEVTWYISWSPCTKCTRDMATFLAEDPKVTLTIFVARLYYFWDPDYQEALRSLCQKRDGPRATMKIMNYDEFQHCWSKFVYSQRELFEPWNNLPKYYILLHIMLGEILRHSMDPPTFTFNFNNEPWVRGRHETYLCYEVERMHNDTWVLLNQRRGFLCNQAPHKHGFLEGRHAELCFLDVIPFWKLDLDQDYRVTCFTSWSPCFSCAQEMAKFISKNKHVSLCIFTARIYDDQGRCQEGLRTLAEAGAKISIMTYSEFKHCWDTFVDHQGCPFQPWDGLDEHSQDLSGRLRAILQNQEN
A3A deaminase – human APOBEC3A DNA deaminase inhibition; inhibition, % at 20 µM; 330,000 compounds, 0.41% hits; recombinant A3A, FAM/TAMRA ssDNA deamination fluorescence; P31941;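 active = at least 40% inhibition at 20 µM here, with at most 30% in a related deaminase screen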
Target sequence (P31941 whole entry, looked up): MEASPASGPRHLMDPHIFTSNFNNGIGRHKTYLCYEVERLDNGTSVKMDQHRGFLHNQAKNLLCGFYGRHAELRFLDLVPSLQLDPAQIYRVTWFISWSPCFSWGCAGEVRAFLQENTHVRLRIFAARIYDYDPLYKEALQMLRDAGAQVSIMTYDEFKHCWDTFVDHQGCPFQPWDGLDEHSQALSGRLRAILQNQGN
ALR inh – blocks human ALR sulfhydryl oxidase activity. P55789. purified ALR, DTT oxidation, H2O2 HRP-luminol luminescence. inhibition, % (no concentration beside the values). 290,000 compounds, 3.8% hits;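 active = mean replicate inhibition above about 79%, with every replicate also reaching it, limit read from the data; inconclusive = only one of the two criteria met; inactive = mean below limit and not every replicate reaching it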
PfM18AAP inh – PfM18AAP enzyme inhibition | AID 1822 | inhibition, % at 7.35 µM | 290,000 compounds, 1.2% hits | recombinant PfM18AAP, H-Glu-NHMec fluorogenic cleavage;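 active = inhibition above the campaign mean inhibition over all tested compounds plus 3 SD, cut at about 28% in these data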
Each line names hits and unclear results; the compound was inactive in the other large screens. The list is not random: actives were taken first. Their share in the collection is about 5.2%.

CSc1cccc(NS(=O)(=O)c2ccc3c(c2)CCN3C(C)=O)c1	none
Cc1nc2ccc(S(=O)(=O)N(C)CC(=O)NCc3ccc(N(C)C)cc3)cc2s1	ALR inh 84.7
COc1cccc(CN2CCN(CCc3ccccc3)C(CCO)C2)c1OC (stereo not given)	none
Cc1noc(C)c1C(=O)NC(Cc1c[nH]c2ccccc12)C(=O)O (stereo not given)	none (no result: PfM18AAP inh)
COC(=O)c1ccc(C(=O)Nc2ccc(N)cc2N)cc1	ALR inh 92
Cc1ccccc1N1CCN(c2ncnc3scc(-c4cccs4)c23)CC1	none (no result: ALR inh)
CC(=O)c1ccc(OCC(=O)N2CCCC(Nc3ccc(C)c(C)c3)C2)cc1 (stereo not given)	ALR inh 85
Cc1ccc(S(=O)(=O)NNC(=O)c2snnc2C)cc1	none
CC(C)(C)c1ccc(C(=O)CC(Sc2ccc(Cl)cc2)C(=O)O)cc1 (stereo not given)	ALR inh 98.0
O=C(CSc1ccc(-c2ccco2)nn1)Nc1ccc(F)cc1	none
CCOc1cc(/C=C2\N=C3CCCCCN3C2=O)ccc1O	ALR inh 99
Cc1sc2nc(CSCC(=O)Nc3ccc(C(=O)N(C)C)cc3)[nH]c(=O)c2c1C	ALR inh 98.8 (no result: PfM18AAP inh)
O=C(c1cc(-c2cccc(Cl)c2)on1)N1CCN(c2ccc(F)cc2)CC1	none (no result: ALR inh)
Cc1cc(C)c2c(-n3cccc3)c(C(=O)NNS(=O)(=O)c3ccc(Br)cc3)sc2n1	ALR inh 88.3
CC(C)(C)c1ccc(Oc2ccc(NC(=O)CCCC(=O)O)cn2)cc1	ALR inh 90.6
Cc1ccc(C(=O)CSc2cc(C)nc(SCC(=O)c3ccccc3)n2)cc1	none (no result: ALR inh)
CC(C)(C)OC(=O)NN=C(c1ccc(O)cc1)c1ccc(O)cc1	ALR inh 82.2
Cc1nnc(N/N=C/c2ccccc2O)n1N	none
CCOC(=O)C1CCN(C(=O)CS(=O)Cc2nc(-c3ccc(C)cc3)oc2C)CC1 (stereo not given)	ALR inh 99.7
CCNC(=O)NC(=O)C(C)Sc1ncc(C(F)(F)F)cc1Cl (stereo not given)	none
COc1ccc(-c2nc(CS(=O)CC(=O)NC3CCCc4ccccc43)c(C)o2)cc1OC (stereo not given)	ALR inh 98.9
Cc1nn(CC(=O)Nc2ccc(Cl)cn2)c(C)c1[N+](=O)[O-]	none
O=C(NCc1ccco1)C(c1ccco1)N(C(=O)Cn1nnc2ccccc21)c1ccc2c(c1)CCC2 (stereo not given)	NRP1-CendR mod 19
CC(=O)Nc1ccc(S(=O)(=O)NC(C)c2ccncc2)cc1 (stereo not given)	none (no result: PfM18AAP inh)
O=c1cc(-c2cccc3ccccc23)[nH][nH]1	ALR inh 88
CCCCc1c(O)nc(SCC(=O)Nc2ccc3c(c2)CCC3)[nH]c1=O	ALR inh 99
O=C(CSc1nnnn1-c1cccc2ccccc12)Nc1ccc(N2CCOCC2)c(Cl)c1	none
COc1ccc(NC(=O)c2ccc(=O)oc2)cc1	none
CC(=O)Nc1c(O)nc(SCC(=O)Nc2ccc(C(C)=O)cc2)[nH]c1=O	ALR inh 98
Cc1cccc(OCc2nnc(SCC(=O)c3c(N)n(C4CC4)c(=O)[nH]c3=O)o2)c1	none (no result: Yeast superoxide, ALR inh, PfM18AAP inh)
O=C1CCCC(O)=C1C(C#Cc1ccccc1)C1=C(O)CCCC1=O	none
c1ccc2nc(N3CCCC3)c(N3CCCC3)nc2c1	ALR inh 98.6
O=C(NNC(=O)C1CCN(Cc2ccccc2)CC1)c1cccc(Cl)c1	NRP1-CendR mod 23
CCc1c(O)nc(SCC(=O)Nc2nc3ccccc3s2)n(C2CCCCC2)c1=O	ALR inh 92
O=C(CSc1nc2ccccc2s1)NCc1ccc2c(c1)OCO2	ALR inh 98
CC(Sc1nnnn1C)C(=O)Nc1ccc(Oc2ccccc2)cc1 (stereo not given)	none (no result: ALR inh)
COc1cccc(/C=C/c2onc(C)c2S(=O)(=O)N2CCC(C(=O)NC3CCCCCC3)CC2)c1	none
Cc1cc2cc(C=C(C#N)C#N)c(Cl)nc2cc1C	ALR inh 98
O=C(Nc1cccnc1N1CCOCC1)c1cccs1	none
Cc1ccc(C)c(CSC2=NCCN2C(=O)Cc2ccc([N+](=O)[O-])cc2)c1	none
N#C/C(=N\Nc1ccc(Br)cc1)C(=N)N1CCOCC1	ALR inh 98
CC(=O)Nc1ccc(SCCN2CC[C@@H](C(C)(C)C)CCC2=O)cc1	ALR inh 99 (no result: PfM18AAP inh)
CCCNC(=O)c1ccc2c(=O)c(O)c(C)[nH]c2c1	NRP1-CendR mod 21 (no result: PfM18AAP inh)
Cc1nn(-c2ccccc2)c2sc(-c3n[nH]c(=S)o3)cc12	ALR inh 98
Clc1ccc(/C=N/NC2=Nc3cccc4cccc2c34)cc1	none (no result: ALR inh)
O=C(Nc1ccc2c(c1)OCO2)C1CC(c2ccccc2Cl)=NO1 (stereo not given)	none
C[C@@H](CSc1ccc(Br)cc1)CN1CC[C@H](O)CCC1=O	none (no result: PfM18AAP inh)
OC(c1cc(-c2cccc(Cl)c2)nc2ccccc12)C1CCCCN1 (stereo not given)	none (no result: Yeast superoxide, A3G deaminase, A3A deaminase, ALR inh, PfM18AAP inh)
COc1ccc(C2C(C#N)=C(N)N3C(=C2C#N)Sc2ccccc23)cc1 (stereo not given)	none (no result: NRP1-CendR mod)
Cc1cccc(C(=O)N2CCN(S(=O)(=O)c3ccc4c(c3)OCCCO4)CC2)c1[N+](=O)[O-]	none
CC(=O)Nc1ccc(Nc2nnc(-c3ccc(O)cc3)c3ccccc23)cc1	ALR inh 84
Cc1ccc(-c2nc(N)c3c(-c4ccc(C)cc4)nn(C(C)(C)C)c3n2)cc1	none
C=CCNc1nc(C(=O)OCC(=O)c2ccc(Cl)cc2)cs1	ALR inh 98 (no result: PfM18AAP inh)
COc1cnc(SCc2ccc(Cl)cc2Cl)nc1Cl	ALR inh 98.1
CCN(CC)c1ccc(C2C(C(=O)OCCOC)=C(C)NC3=C2C(=O)CC(C)(C)C3)cc1 (stereo not given)	ALR inh 99
O=C(C1CCOCC1)N1CCCC(N2CCN(c3ccc(F)cc3)CC2)C1 (stereo not given)	ALR inh 94
COc1ccc(S(=O)(=O)N2CCCC(C(=O)N3CCN(C)CC3)C2)cc1Cl (stereo not given)	none
CCc1ccc(CNc2ccc(N3CCN(C(C)=O)CC3)cc2)cc1	ALR inh 99
CC(=O)NC(c1cccs1)c1cc([N+](=O)[O-])c2cccnc2c1O (stereo not given)	none (no result: A3G deaminase, A3A deaminase)
CC(C)(C)OC(=O)C[C@H]1C/C=C\C[C@@H](CC(=O)N[C@H](CO)Cc2ccccc2)C(=O)NCCOC1=O	none (no result: PfM18AAP inh)
Cn1c(SCC(=O)Nc2cc(C(C)(C)C)nn2-c2ccccc2)nc2ccccc21	none
